HT1080-NT tox – kills 2HG-producing HT-1080-NT fibrosarcoma cells; HT-1080-NT fibrosarcoma viability, CellTiter-Glo ATP luminescence, 48 h; Potency, µM (series often up to 46.1 µM), without a hit: at the highest dose activity, negative = less viability, usual class: cytotoxic; 1.6% of 360,000 active; AID 686970;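 note: NT is the 2HG producing partner of a matched IDH1 knockdown line; 0% = DMSO-treated cells and -100% = media-only wells without cells; nearly all actives have a fitted effect of over 55% in size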
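HT-1080-NT fibrosarcoma cells (2HG-overproducing), 750 cells/well in RPMI with 5% FBS, dosed after 2 h and incubated 48 h at 37C. CellTiter-Glo luminescence normalized to DMSO and no-cell wells; concentration-response curves fitted and classed.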
KB-3-1 cytotox – kills parental KB-3-1 adenocarcinoma cells; KB-3-1 viability, CellTiter-Glo ATP luminescence, 72 h; Potency, µM (doses to about 46.1 µM), most hits filed as cytotoxic; 1.4% of 400,000 active; AID 1347075; note: % is set by controls: 0 for no effect and ±100 for the full control effect; nearly all actives have a fitted effect of over 60% in size
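Luminescent ATP read-out (CellTiter-Glo) measures survival of drug-naive KB-3-1 cells after 72 h compound exposure at 37 °C. Titration series was screened from lowest to highest concentration, with DMSO vehicle plates as background controls.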
KB-V1 cytotox – kills drug-selected multidrug resistant KB-V1 cells; KB-V1 MDR cells viability, CellTiter-Glo, 72 h; AID 1347076; Potency, µM (top dose mostly 46.1 µM), most hits filed as cytotoxic; 3.4% of 400,000 active; note: % is set by controls: 0 for no effect and ±100 for the full control effect; nearly all actives have a fitted effect of over 60% in size
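Following 72 h at 37 degrees C with compound, KB-V1 cell viability was read by CellTiter-Glo luminescence, medium being phenol-red-free DMEM plus 10% FBS; concentration-response parameters came from normalized, curve-fitted qHTS data.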
ATXN2 expr inh – reduces ATXN2 reporter expression in HEK-293 cells. Potency, µM (doses to about 57 µM), inactives show at the top dose activity change, negative = inhibition, most hits filed as inhibitors. HEK-293 ATXN2-luciferase reporter, luminescence, 24 h. 0.72% of 360,000 active; note: % is set by controls: 0 for no effect and ±100 for the full control effect; nearly all actives have a fitted effect of over 55% in size
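ATXN2-luciferase reporter cells (luciferase flanked by upstream and downstream ATXN2 gene portions) were treated 24 h at 37 °C with compounds at up to 57 uM. SteadyGlo luminescence gave expression; GF-AFC fluorescence gave viability.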
HT1080 IDH1KD tx – toxicity to HT-1080 IDH1 knockdown cells (counter line); HT-1080 IDH1 knockdown viability, ATP luminescence, 48 h; Potency, µM (top dose mostly 46.1 µM), without a hit: at the top dose activity, negative = toxicity, most hits filed as cytotoxic; 2% of 360,000 active;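 note: 0% = DMSO wells and -100% = cell-free medium wells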
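Using the IDH1-knockdown HT-1080 line run in the same batch and compound series as the NT line, viability after 48 h at 37 °C was determined by CellTiter-Glo luminescence and expressed as % activity.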
S2 tox – viability counter-screen for ATXN expression inhibitors; S2 cells (HEK-293 line with an ATXN2-luciferase reporter) viability, CellTiter-Fluor protease fluorescence, 24 h; Potency, µM (titrated, usually from 56.7 µM), actives largely listed as cytotoxic; 0.49% of 400,000 active; AID 651635; note: nearly all actives have a fitted effect of over 40% in size
Active calls of the source: *; i = inactive; ? = inconclusive; . = not tested or not shown; [ ] = remark or other dose. Shown are actives, neighbours in structure and some others; about 6.2% of the full set was active somewhere. Calls come from the whole dose curve; as a rule, active = well fitted curve in the direction sought with a large enough effect; inconclusive = small, poorly fitted or top-dose-only effect, or another doubt; inactive = no such curve, though single readings can be large; an effect the other way counts as inactive or inconclusive. Potency is the fitted concentration of half-maximal effect.

SMILES	HT1080-NT tox	KB-3-1 cytotox	KB-V1 cytotox	ATXN2 expr inh	HT1080 IDH1KD tx	S2 tox
O=C(NCc1ccc2c(c1)CCN2C(=O)c1ccccc1)c1ccco1	.	i	i	.	.	.
COc1ccc(C(=O)c2ccccc2CN2C(=O)c3ccccc3C2=O)cc1	-1.1%	i	16.4µM*	8.2%	4.9%	i
CC(=O)Nc1nc2c(s1)CCc1ccccc1-2	8.2%	i	?	.	2.8%	?
CCc1ccccc1NC(=O)CCNS(=O)(=O)c1ccc2c(c1)CCN2C(=O)C1CC1	.	i	i	-5.1%	.	i
Cn1cc(CN2CCN(c3ccc(Cl)cn3)CC2)c(-c2ccccc2F)n1	3.5%	i	i	.	4.0%	i
Cc1c2cnccc2c(C)c2c1oc1ccccc12	-1.7%	?	11.6µM*	20.6%	6.0%	i
CCOc1cc(/C=C/C(=O)c2ccc(OC)c(CN3CCOCC3)c2)cc(Br)c1O	?	?	?	?	23.1µM*	i
O=C(Nc1ccccc1)C12CC3CC(C1)CC(n1cnc([N+](=O)[O-])n1)(C3)C2	1.2%	i	i	5.5%	5.1%	i
CC[C@H](C)Cc1cn([C@@H](CCCN=C(NC(=O)OC(C)(C)C)NC(=O)OC(C)(C)C)C(=O)NCCCCCCCCCCC(=O)N2CCN(C(=O)OC(C)(C)C)CC2)nn1	?	?	i	?	?	17.8µM*
Nc1nc(N)c2cc(Sc3cccc(C(F)(F)F)c3)ccc2n1	5.8µM*	?	?	.	5.8µM*	?
CN1CCN(S(=O)(=O)c2ccc3ccccc3c2)CC1	-1.0%	i	i	1.4%	-2.7%	i
O=C(CCCOc1ccc(Cl)cc1Cl)N/N=C/c1ccccc1O	?	i	i	25.1µM*	?	?
CN(C(=O)c1ccc(NC(=O)Cc2ccc(NC(=O)C3CCCN(C(=O)C4CC4)C3)cc2)cc1)C1CCCC1 (stereo not drawn)	22.9%	i	i	5.7%	12.2%	i
CC(=O)c1ccc(NC(=O)c2ccc([N+](=O)[O-])o2)cc1	?	?	?	.	18.4µM*	?
CC1CCCCC1n1c(=S)[nH]c2ccccc2c1=O (stereo not drawn)	12.6µM*	i	i	-6.3%	11.2µM*	i
Cc1cccc(Cn2nnc(C(=O)Nc3cc(C)ccc3C)c2N)c1	.	i	?	-38.2%	.	?
N#C/C(=C\c1ccc(Sc2ccc(Cl)cc2)o1)c1nc2ccccc2[nH]1	-1.6%	i	14.6µM*	1.6%	-5.8%	i
CC(C)Cn1c(-c2csc(C(C)C)c2)n[nH]c1=S	-16.4%	i	i	-19.9%	4.4%	i
CC1=C(c2ccc(C)cc2)S(=O)(=O)NC1=NCCCN1CCN(c2ccccc2F)CC1	.	i	i	.	.	.
CCc1cnc2c(c1SCC(=O)Nc1ccc(Cl)cc1)c(=O)n(C)c(=O)n2C	.	i	i	9.6%	.	i
COc1ccccc1CNC(=O)c1ccc2c(c1)N(Cc1c(F)cccc1Cl)C(=O)CS2	.	i	i	-2.6%	.	?
CN(C)CCCNc1nc2cc(-c3ccc(F)cc3)sc2c(=O)n1C	?	i	i	20µM*	16.4µM*	?
C=CC[C@@H](CC(=O)N(CCO)Cc1ccccc1)C(=O)N[C@H](COC(=O)[C@@H](CC=C)Cc1ccc(F)cc1)c1ccccc1	-26.2%	?	?	?	-22.2%	22.4µM*
CCOC(=O)CC1CCCCN1C(=O)c1cc(COc2cccc3cnccc23)on1 (stereo not drawn)	23.1µM*	i	?	.	4.11µM*	?
CCC(C)c1ccc(NC(=O)C2CCN(c3ccc(C(F)(F)F)cn3)CC2)cc1 (stereo not drawn)	?	i	i	-13.3%	?	i
SMILES	HT1080-NT tox	KB-3-1 cytotox	KB-V1 cytotox	ATXN2 expr inh	HT1080 IDH1KD tx	S2 tox
O=C(N/N=C/c1ccc(O)c(O)c1)c1cccc(S(=O)(=O)N2CCCCC2)c1	-0.3%	i	i	-6.0%	-2.3%	i
O=C1NC(=O)N(C2CCCCC2)CC1Br (stereo not drawn)	9.5%	i	i	0.3%	4.5%	i
O=C(Cc1ccc(Cl)cc1)N/N=C/c1ccc(O)c(O)c1	-16.0%	?	?	.	-29.3%	?
CCc1n[nH]c(=S)n1/N=C/c1c(O)ccc2ccccc12	10.1%	?	5.8µM*	.	8.7%	i
CSc1ccc(/C=N/Nc2nc(C)cc(=O)[nH]2)cc1	-0.2%	i	i	10.0%	1.4%	i
CN(C)C(=O)c1ccc(SC(=S)NCc2ccccc2)cc1	?	6.51µM*	?	-34.1%	1.0%	i
Cc1cc(C)c(S(=O)(=O)N2CCCCC2CCNC(=O)C(=O)NCCN2CCOCC2)c(C)c1 (stereo not drawn)	4.4%	i	3.26µM*	1.8%	6.4%	i
CCOC(=O)C(=Cc1ccc(OCc2ccc([N+](=O)[O-])cc2)c(OC)c1)C(=O)OCC	20.6µM*	?	20.6µM*	?	?	22.4µM*
C#CCOCCOCCOCCNc1nc(N2CCN(C(=O)CCCCCCCCCCNC(=O)Cn3cc(C[C@@H](C)O)nn3)CC2)nc(N2CCN(C(=O)CCCCCCCCCCNC(=O)[C@@H](CCSC)n3cc(CCO)nn3)CC2)n1	?	i	i	-7.8%	20.6µM*	i
Cc1ccc(NC(=O)c2sc3ncnc(N4CCN(c5ccccn5)CC4)c3c2C)c(C)c1	3.5%	i	i	-31.8%	-14.6%	?
C=C(NC(=O)C(=C)NC(=O)c1csc(C2=NC3c4csc(n4)C4NC(=O)c5csc(n5)C(C(C)(O)C(C)O)NC(=O)C5CSC(=N5)/C(=C/C)NC(=O)C(C(C)O)NC(=O)c5csc(n5)C3(CC2)NC(=O)C(C)NC(=O)C(=C)NC(=O)C(=C)NC(=O)C(C(C)C)NC2C=Cc3c(C(C)O)cc(nc3C2O)C(=O)OC4C)n1)C(N)=O (stereo not drawn)	?	?	?	?	5.17µM*	2.67µM*
O=C1CCSC2(C(=O)N(Cc3ccccc3)c3ccccc32)N1c1ccccc1 (stereo not drawn)	.	i	i	.	.	.
CC(C)c1ccc(C2c3c(-c4ccccc4O)n[nH]c3C(=O)N2Cc2ccncc2)cc1 (stereo not drawn)	.	i	?	-8.2%	.	31.6µM*
Cc1cccc(NC(=S)NC2CC3CCCC(C2)N3Cc2cccs2)c1C (stereo not drawn)	11.2µM*	i	i	-7.7%	?	i
COc1ccc(C(=O)NC(=S)NCc2ccccc2)cc1	0.5%	i	?	19.3%	8.6%	i
CN(C)CCCC1Sc2ccccc2Sc2ccccc21 (stereo not drawn)	23.1µM*	?	i	-32.4%	?	?
O=C(Nc1ccc(-c2cn3ccccc3n2)cc1)c1ccc(Cl)cc1	20.0%	i	i	-27.7%	17.2%	i
O=S(=O)(c1cccc(-c2csc(-c3ccccc3)n2)c1)N1CCOCC1	3.4%	i	i	0.6%	0.0%	i
O=C(c1ccc2c(c1)OCO2)C1CCCN(C2CCN(CCc3ccccc3)CC2)C1 (stereo not drawn)	10.3µM*	i	i	-37.3%	23.1µM*	i
COc1ccc(-c2cc(=O)c3ccccc3s2)cc1	-7.1%	i	14.6µM*	99.7%	-5.3%	i
COc1cc2c(cc1OC)C(C)N(C(=O)Nc1ccccc1)CC2 (stereo not drawn)	2.91µM*	6.51µM*	?	-12.0%	2.59µM*	i

Bioassay records deposited in PubChem BioAssay by National Center for Advancing Translational Sciences (NCATS).
